Experimental data published in the supplement of paper PMC8975748.
Structures can show the parent of a compound that is named as a salt. ± gives the standard deviation of the averaged measurements.

Legend:
[1] = system: Saccharomyces cerevisiae BY4741 SeMeCo community; assay: mean cell size (pixel area) (pixels); higher = larger cells; conditions: 10 µM; 24 h; SM minimal medium
Method in brief: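 Mean cell pixel area per well was determined by automated confocal microscopy with Harmony analysis of paraformaldehyde-fixed cells. The cells, a Saccharomyces cerevisiae BY4741 community of four plasmids that each complement one auxotrophy and carry a fluorescent marker, were incubated for 24 h with drug at a final 10 µM in SM medium in 384-well plates. Numbers are averaged over 3 replicates. Same SeMeCo high-content imaging drug screen: Selleck FDA-approved drugs at 10 µM, 24 h in SM medium, 384-well plates, 3 replicates.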

[2] = system: Saccharomyces cerevisiae BY4741 SeMeCo community; assay: z-score of prototroph abundance vs DMSO median; higher = larger share of this subpopulation than in DMSO controls; conditions: 10 µM; 24 h; SM minimal medium; subpopulation (auxotrophy): Prototroph
Method in brief: (§1)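 A Saccharomyces cerevisiae BY4741 community carried four plasmids, each restoring one auxotrophy and encoding a distinct fluorescent protein. It was pre-grown overnight to OD600 1.0, diluted to 0.3, and 70 µl was added to 384-well plates acoustically predosed with library drugs (10 µM final), then grown 24 h in minimal SM medium. Cells were paraformaldehyde-fixed and imaged by automated confocal microscopy, with single-auxotroph fluorescent strains setting thresholds and autofluorescence correction. Each subpopulation's abundance was scored as a z-score against the vehicle-well median.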

[3] = system: Saccharomyces cerevisiae BY4741 SeMeCo community; assay: z-score of subpopulation abundance vs DMSO median, subpopulation auxotrophic for M; higher = larger share of this subpopulation than in DMSO controls; conditions: 10 µM; 24 h; SM minimal medium; subpopulation (auxotrophy): M
Method in brief: as §1

[4] = system: Saccharomyces cerevisiae BY4741 SeMeCo community; assay: z-score of subpopulation abundance vs DMSO median, subpopulation auxotrophic for L; higher = larger share of this subpopulation than in DMSO controls; conditions: 10 µM; 24 h; SM minimal medium; subpopulation (auxotrophy): L
Method in brief: as §1

[5] = system: Saccharomyces cerevisiae BY4741 SeMeCo community; assay: z-score of subpopulation abundance vs DMSO median, subpopulation auxotrophic for U; higher = larger share of this subpopulation than in DMSO controls; conditions: 10 µM; 24 h; SM minimal medium; subpopulation (auxotrophy): U
Method in brief: as §1

[6] = system: Saccharomyces cerevisiae BY4741 SeMeCo community; assay: z-score of subpopulation abundance vs DMSO median, subpopulation auxotrophic for H; higher = larger share of this subpopulation than in DMSO controls; conditions: 10 µM; 24 h; SM minimal medium; subpopulation (auxotrophy): H
Method in brief: as §1

[7] = system: Saccharomyces cerevisiae BY4741 SeMeCo community; assay: z-score of subpopulation abundance vs DMSO median, subpopulation auxotrophic for LU; higher = larger share of this subpopulation than in DMSO controls; conditions: 10 µM; 24 h; SM minimal medium; subpopulation (auxotrophy): LU
Method in brief: as §1

[8] = system: Saccharomyces cerevisiae BY4741 SeMeCo community; assay: z-score of subpopulation abundance vs DMSO median, subpopulation auxotrophic for LM; higher = larger share of this subpopulation than in DMSO controls; conditions: 10 µM; 24 h; SM minimal medium; subpopulation (auxotrophy): LM
Method in brief: as §1

[9] = system: Saccharomyces cerevisiae BY4741 SeMeCo community; assay: z-score of subpopulation abundance vs DMSO median, subpopulation auxotrophic for HM; higher = larger share of this subpopulation than in DMSO controls; conditions: 10 µM; 24 h; SM minimal medium; subpopulation (auxotrophy): HM
Method in brief: as §1

[10] = system: Saccharomyces cerevisiae BY4741 SeMeCo community; assay: z-score of subpopulation abundance vs DMSO median, subpopulation auxotrophic for HU; higher = larger share of this subpopulation than in DMSO controls; conditions: 10 µM; 24 h; SM minimal medium; subpopulation (auxotrophy): HU
Method in brief: as §1

[11] = system: Saccharomyces cerevisiae BY4741 SeMeCo community; assay: z-score of subpopulation abundance vs DMSO median, subpopulation auxotrophic for UM; higher = larger share of this subpopulation than in DMSO controls; conditions: 10 µM; 24 h; SM minimal medium; subpopulation (auxotrophy): UM
Method in brief: as §1

[12] = system: Saccharomyces cerevisiae BY4741 SeMeCo community; assay: z-score of subpopulation abundance vs DMSO median, subpopulation auxotrophic for HL; higher = larger share of this subpopulation than in DMSO controls; conditions: 10 µM; 24 h; SM minimal medium; subpopulation (auxotrophy): HL
Method in brief: as §1

[13] = system: Saccharomyces cerevisiae BY4741 SeMeCo community; assay: z-score of subpopulation abundance vs DMSO median, subpopulation auxotrophic for HLM; higher = larger share of this subpopulation than in DMSO controls; conditions: 10 µM; 24 h; SM minimal medium; subpopulation (auxotrophy): HLM
Method in brief: as §1

[14] = system: Saccharomyces cerevisiae BY4741 SeMeCo community; assay: z-score of subpopulation abundance vs DMSO median, subpopulation auxotrophic for HUM; higher = larger share of this subpopulation than in DMSO controls; conditions: 10 µM; 24 h; SM minimal medium; subpopulation (auxotrophy): HUM
Method in brief: as §1

[15] = system: Saccharomyces cerevisiae BY4741 SeMeCo community; assay: z-score of subpopulation abundance vs DMSO median, subpopulation auxotrophic for LUM; higher = larger share of this subpopulation than in DMSO controls; conditions: 10 µM; 24 h; SM minimal medium; subpopulation (auxotrophy): LUM
Method in brief: as §1

[16] = system: Saccharomyces cerevisiae BY4741 SeMeCo community; assay: z-score of subpopulation abundance vs DMSO median, subpopulation auxotrophic for HLUM; higher = larger share of this subpopulation than in DMSO controls; conditions: 10 µM; 24 h; SM minimal medium; subpopulation (auxotrophy): HLUM
Method in brief: as §1

[17] = system: Saccharomyces cerevisiae BY4741 SeMeCo community; assay: z-score of subpopulation abundance vs DMSO median, subpopulation auxotrophic for HLU; higher = larger share of this subpopulation than in DMSO controls; conditions: 10 µM; 24 h; SM minimal medium; subpopulation (auxotrophy): HLU
Method in brief: as §1

SMILES | mean cell size [1] | z-score of prototroph abundance [2] | z-score of subpopulation abundance [3] | z-score of subpopulation abundance [4] | z-score of subpopulation abundance [5] | z-score of subpopulation abundance [6] | z-score of subpopulation abundance [7] | z-score of subpopulation abundance [8] | z-score of subpopulation abundance [9] | z-score of subpopulation abundance [10] | z-score of subpopulation abundance [11] | z-score of subpopulation abundance [12] | z-score of subpopulation abundance [13] | z-score of subpopulation abundance [14] | z-score of subpopulation abundance [15] | z-score of subpopulation abundance [16] | z-score of subpopulation abundance [17]
O=C(CCCN1CCC(O)(c2ccc(Cl)cc2)CC1)c1ccc(F)cc1 [Haloperidol] | 12.4 ± 0.2 | 0.57 | -0.16 | 0.68 | -0.4 | -0.68 | -0.75 | 0.48 | -0.68 | -0.95 | -0.69 | 0.01 | -0.12 | -0.8 | -0.06 | 0.12 | 
C1CCN2C[C@@H]3C[C@@H](CN4CCCC[C@@H]34)[C@H]2C1 [(-)-Sparteine Sulfate] | 12.2 ± 0.3 | 0.31 | -0.03 | -0.01 | -0.7 |  | -0.85 | -0.13 | 0.08 | -0.03 | 0.01 | 1.4 | -0.86 | 0.1 | -0.1 | -0.92 | 
OCc1ccc(Cl)cc1Cl [2,4-dichlorobenzyl alcohol] | 12.32 ± 0.052 | -0.15 | -0.73 | 0.8 | 0.58 | 0 | 1.19 | 0.21 | -0.64 |  |  | 0.12 | 0.03 | -0.47 | -0.03 | 0.69 | 
Cc1cc(C)nc(NS(=O)(=O)c2ccc(N)cc2)n1 [Sulfamethazine] | 12.5 ± 0.25 | 0 | 0.92 | 0.4 | -0.82 | 0.21 | -0.83 | 0.84 | 0.43 | -0.43 | -0.43 | -0.28 | 0.59 | -0.1 |  | 0.42 | 
CN[C@H](CC(C)C)C(=O)N[C@H]1C(=O)N[C@@H](CC(N)=O)C(=O)N[C@H]2C(=O)N[C@H]3C(=O)N[C@H](C(=O)N[C@H](C(=O)O)c4cc(O)cc(O)c4-c4cc3ccc4O)[C@H](O)c3ccc(c(Cl)c3)Oc3cc2cc(c3O[C@@H]2O[C@H](CO)[C@@H](O)[C@H](O)[C@H]2O[C@H]2C[C@](C)(N)[C@H](O)[C@H](C)O2)Oc2ccc(cc2Cl)[C@H]1O [Vancomycin] | 12.3 ± 0.13 | 0.81 | -0.82 | -0.12 |  | -0.2 | 0.08 | -0.43 | -0.74 |  | -0.16 | -0.12 | -0.2 | -0.71 | -0.78 | -0.03 | 
O=C1OCCN1/N=C/c1ccc([N+](=O)[O-])o1 [Furazolidone] | 13.1 ± 0.18 |  |  |  | -7.17 | 3.6 |  | 1.07 |  | -5.84 | -6.39 | 2.14 | -0.06 | -3.95 | -2.42 | -0.24 | -2.4
CCC(C)(Oc1ccc(C2(c3ccc(OC(C)(CC)C(=O)O)cc3)CCCCC2)cc1)C(=O)O (stereo unspecified) [Clinofibrate] | 13.24 ± 0.13 | 0.14 |  | -2.3 | 0.34 | 1.7 |  |  | -0.03 | 0.11 | -2.08 | -0.48 | 2.85 | -0.82 | -1.09 |  | 0.73
CCOC(=O)c1ccc(N)cc1 [Benzocaine] | 12.5 ± 0.19 | 0.6 | 1.02 | -0.13 | -1.34 |  | -1.24 | 0.32 | 0.67 | -1.28 | -0.58 |  | -0.02 | -0.48 | -0.29 | -0.38 | 
CN1CCC(=C2c3ccccc3CCc3sccc32)CC1 [Pizotifen Malate] | 12.5 ± 0.16 |  |  | 0.36 | -0.76 | -0.02 |  | -0.03 |  | -0.33 | -0.43 | 0.05 | 0.21 | -0.14 | -0.55 | 0.16 | 0.5
Clc1ccc(C(Cn2ccnc2)OCc2ccc(Sc3ccccc3)cc2)c(Cl)c1 (stereo unspecified) [Fenticonazole Nitrate] | 10.7 ± 0.2 | -13.4 | -13.8 | 4.64 | 4.22 | 25 | 4.88 | -5.38 | -6.61 |  | -3.35 | 62.4 | 30.4 | 4.77 | -1.04 | 109 | 
C=C1CCN([C@H](C)[C@](O)(Cn2cncn2)c2ccc(F)cc2F)CC1 [Efinaconazole] | 11.3 ± 0.097 | -9.55 | 2.69 | 0.13 | -0.68 | 11.9 | -1.98 | 2.18 | 3.94 | 2.02 |  | 11.6 | 10.7 | 7.05 | 7.49 | 20.3 | 
C[N+](C)(C)CCO.[Cl-] [Choline Chloride] | 12 ± 0.25 | 0.21 | -1.56 | -0.08 |  | -0.8 | 0.54 | -0.75 | -1.2 | -0.41 | 0.32 | -0.62 | -0.83 | -0.76 | 0.75 | -0.62 | 
Cc1ccc(S(=O)(=O)NC(=O)NN2CC3CCCC3C2)cc1 (stereo unspecified) [Gliclazide] | 12.6 ± 0.2 | 0.12 |  | -0.2 | -0.1 | -0.29 |  |  | 0.02 | -0.25 | 0.59 |  |  | -0.04 | -0.57 | -0.17 | -0.52
COc1cccc2c1C(=O)c1c(O)c3c(c(O)c1C2=O)C[C@@](O)(C(C)=O)C[C@@H]3O[C@H]1C[C@H](N)[C@H](O)[C@H](C)O1 [Daunorubicin HCl] | 12.78 ± 0.043 | -0.6 |  | -1.28 | 4.14 | 0.44 |  | -1.4 | -3.07 | 4.21 | 0.35 |  | -0.29 | 1.29 | 1.18 |  | 4.11
